Laboratory results taken from PubChem BioAssay (NCI).
Values joined by “and” are separate entries in the source; they are usually repeats but may differ in a detail not shown here. Equal values may be shown once. Compounds without any hit were thinned out: in the full panel of roughly 83,000, 20% have a hit.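 Step 1: grow cells in 96-well plates. Step 2: add test compound at a single concentration. Step 3: incubate 48 h. Step 4: record percent growth.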 Values without a mark were called inactive. Active and inactive are the calls of the source. How the source made its calls: active means growth percent below 10; inactive means the rest.

System: SF-295 CNS
Assay: NCI-60 one-dose screen, 48 h (100 = growth as untreated, 0 = no growth, -100 = all killed)
Conditions: 10 µM unless noted

Row | SMILES | growth
1 | CCOC(=O)C1=C(C)N=C2SC=C(c3ccc(F)cc3)N2[C@H]1c1cn(-c2ccccc2)nc1-c1ccc(Cl)cc1 | 99%
2 | CCN(C(=O)N1CCN(c2cc3c(cc2F)c(=O)c(C(=O)O)cn3C2CC2)CC1)c1nc(-c2ccccc2)cs1 | 8.29% (active)
3 | O=C(/C=C/c1ccc(Cl)s1)c1ccc(Cl)s1 | 90.7%
4 | C=CCOc1ccc(/C=C2\SC(=S)N(CCc3ccc(O)cc3)C2=O)cc1 | 91.1%
5 | Cc1c(CC(=O)OCCO)cc(-c2ccc(Cl)cc2)n1-c1ccccc1 | 96.6%
6 | CC1(C)C(N)=Nc2cc(OCCCN3Cc4ccc(OCCc5cn(CC(=O)N6CCC(CCN7CCCC7)CC6)nn5)cc4C3)c(OCC3CC3)cc21 | 100%
7 | O=C1OCC2=C1C(c1cccc(C(F)(F)F)c1)c1cc3c(cc1N2CCO)OCCO3 (centres undefined) | 0.743% (active)
8 | N#CC1=C(N)Oc2c(sc3c(Br)cccc23)C1c1ccccn1 (centres undefined) | 18%
9 | O=C1c2cccc3cccc(c23)C(=O)N1N1C(=O)c2cccc3c(N4CCNCC4)ccc(c23)C1=O | 101%
10 | O=C(Nc1ccc(F)cc1)c1cc2cc(Nc3nc(-c4ccccc4)nc4ccccc34)ccc2oc1=O | 108%
11 | O=C1c2cc3c(cc2-c2c1c1ccc(Cl)cc1c(=O)n2CCCn1ccnc1)OCO3 | -10.1% (active)
12 | COc1ccc(C/C(C)=C(/c2ccc(OCCN3CCCC3)cc2)c2ccc(OC(=O)NCc3ccccc3)cc2)cc1 | 95.2%
13 | CCCO/N=C/c1ccccn1 | 131% and 95.3%
14 | COc1ccc(-c2csc(NC(=O)CN3CCN(CCO)CC3)n2)cc1NS(=O)(=O)c1cccc2c(N(C)C)cccc12 | 29.7%
15 | Cc1ccc(-c2nc3nc(-c4ccccc4)nc(N4CCN(S(=O)(=O)c5ccccc5)CC4)c3o2)cc1 | 74.7%
16 | CCOc1nc(-c2ccccc2)cc2c(O)c(C(=O)N/N=C/c3ccc(N(C)C)cc3)[nH]c(=O)c12 | 111%
17 | C/C(=C(\c1ccc(OCCN2CCOCC2)cc1)c1ccc(OC(=O)C2CCCCC2)cc1)c1ccc(Cl)cc1 | 106%
18 | COc1ccc2c(c1)CC[C@@H]1[C@@H]2CC[C@]2(C)C3C(=CCC4C(=O)N(c5ccccc5)C(=O)C43)C[C@@H]12 (some centres undefined) | 96.4%
19 | CC(=O)c1c(C)nc2ccccc2c1/C=C/c1cccc(C)c1 | 58%
20 | CCN(CC)CC#CCOC(=O)[C@]1(C)CCC[C@]2(C)c3ccc(C(C)C)cc3CC[C@@H]12 | 92.8%

Row | SMILES | growth
21 | O=C1/C(=C/c2ccc(-c3ccccc3C(F)(F)F)o2)SC(=S)N1CCc1ccc(O)cc1 | 54.4%
22 | COc1ccc(-c2[nH]c3ccccc3c2-c2ccc(OC)cc2)cc1 | 50.2%
23 | O=C(CN1C(=O)S/C(=C\C(Cl)=C\c2ccccc2)C1=O)NC1C=CS(=O)(=O)C1 (centres undefined) | 80.8%
24 | CCOC(=O)N(O)c1ccc(/C=C/c2ccccc2)cc1 | 41.7% and 11.4%
25 | COc1cc(/C=C2/C=C(c3ccc(C(C)(C)C)cc3)N(CCc3ccc(S(N)(=O)=O)cc3)C2=O)cc(OC)c1OC | 49.4%
26 | O=[N+]([O-])c1cc(C(F)(F)F)ccc1Sc1ccc(C(F)(F)F)cc1[N+](=O)[O-] | 106%
27 | O=C(N=Nc1c(O)[nH]c2ccccc12)Nc1ccccc1Cl | 94.1%
28 | Nc1n[nH]c2cccc(C#Cc3cccc(NC(=O)c4ccc(N5CCOCC5)c(C(F)(F)F)c4)c3)c12 | -36.9% (active)
29 | COc1ccc(Oc2nc(Nc3ccc(N4CCOCC4)cc3)ncc2NC(=O)c2cc(OC)cc(OC)c2)cc1 | 94%
30 | COc1cc(F)c(/C=C/c2cc(/C=C/c3cc(OC)c(OC)cc3F)n(-c3cc(F)cc(F)c3)n2)cc1OC | 54.2%
31 | [Cu+].[NH-][C@H]1C[N-]C(=O)[C@H]([C@H]2CCN=C(N)N2)[N-]C(=O)/C(=C\NC(N)=O)[N-]C(=O)[C@H](CNC(=O)C[C@@H](N)CCCN)[N-]C(=O)[C@H](CO)[N-]C1=O | 99.6%
32 | COc1cc(N=Nc2ccc(O)c3ncccc23)c2ncccc2c1 | 67.8%
33 | O=S(=O)(O)c1ccc(N=Nc2ccc(N=Nc3cccc4ccccc34)c(S(=O)(=O)O)c2)cc1 | 106%
34 | COc1ccc(-c2cc(-c3cccnc3)nc3sc4c(Cl)nnnc4c23)cc1OC | 101%
35 | C=C1C(=O)O[C@@H]2[C@H]3[C@H](COC(C)=O)[C@@H](OC(C)=O)C[C@H]3C(=C)[C@@H](O)C[C@@H]12 | 103%
36 | CCCn1nc(C(=O)N2CCCCC2)c2c1CCC(N1CCC(c3ccncc3)CC1)C2 (centres undefined) | 106%
37 | CN1CCN(c2ccc(/C=C/C(=O)c3ccc(O)cc3)cc2)CC1 | 95.1%
38 | CCN(c1cc(-c2ccc(CN3CCC(/C=C/S(=O)(=O)c4ccccc4)CC3)cc2)cc(C(=O)NCc2c(C)cc(C)[nH]c2=O)c1C)C1CCOCC1 | 84.8%
39 | Cc1ccc(-c2nc3nc(-c4ccc(Cl)cc4)nc(N4CCCNCC4)c3o2)cc1 | 85.3%
